Each structure is given as a SMILES string. Values joined by “and” are separate entries in the source; they are usually repeats but may differ in a detail not shown here. Equal entries are not always repeated. Inconclusive results are not listed. More than one record can exist for a structure, and the calls need not agree. Active and inactive are the calls of the source. Unless noted, calls come from the whole dose curve.

A short description of experiment [1]: Nuclear factor erythroid 2-related factor 2/antioxidant responsive element (Nrf2/ARE) small molecule agonists: qHTS cell viability counter screen in human keratinocytes (AID 1919968; active = well fitted curve in the direction sought with a large enough effect in the repeat runs; an effect the other way counts as inactive or inconclusive; note: nearly all actives have a fitted effect of over 55% in size). An outline of the steps:
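Seed 1,500 KeratinoSens cells per well, then incubate 5 h at 37 C/5% CO2. Add compounds in DMSO and incubate 23 h. Add CellTiter-Fluor, wait 1 h and read fluorescence.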
(Quantitative high-throughput screening tests each substance at several concentrations.)

Experiment [2] is described as follows: Nuclear factor erythroid 2-related factor 2/antioxidant responsive element (Nrf2/ARE) small molecule agonists: luciferase reporter gene qHTS assay in human keratinocytes (AID 1919969). Note: nearly all actives have a fitted effect of over 35% in size. For orientation: Reporter assays use an easily measured gene product as a stand-in for the process of interest.
For experiment [3], the target named is KiSS-1 receptor (Homo sapiens) (UniProt Q969F8). Nature of the experiment: Human kisspeptin (KISS1R) small molecule agonists, calcium flux assay in KISS1R-HEK293 cells (AID 1920064; active = well fitted curve in the direction sought with a large enough effect in the repeat runs; an effect the other way counts as inactive or inconclusive). An outline of the steps:
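Cells plated and incubated 18 h; dye added, 1 h at 37 C; compounds in DMSO pinned in; signal read at 480/540 nm every second for 3 min. Each compound tested at 15 concentrations in triplicate.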
(Calcium assays in cells follow changes in intracellular calcium, usually with a dye or a luminescent sensor.)

The nature of experiment [4]: G protein-coupled receptor (GPCR) small molecule agonists, calcium flux assay: HEK293 wild type cell line counter screen (AID 1920065). The procedure, abridged:
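Counter-screen of the Tox21 10K library for non-specific calcium release: dye-loaded cells received compounds in DMSO and were monitored by kinetic fluorescence (480/540 nm, 3 min). Fifteen concentrations, run in triplicate.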

Experiment [5] can be described thus: p53 small molecule agonists, cell-based qHTS assay with human liver microsomes (AID 1963577). The procedure, abridged:
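Fluorescence of the beta-lactamase reporter in p53RE-bla cells, detected with LiveBLAzer substrate (2 h, room temperature, dark), served as the read-out after 16 h compound exposure at 37 C with human liver microsomes and NADPH, each 0.5 mg/mL final.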

A short description of experiment [6]: p53 small molecule agonists, cell-based qHTS assay with rat liver microsomes (AID 1963578). The procedure, abridged:
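Cells carrying a p53 response element–beta-lactamase reporter were plated and rested 5 h, then dosed with compound in DMSO plus rat liver microsomes and NADPH, each at 0.5 mg/mL final. After 16 h at 37 C, LiveBLAzer substrate was added for 2 h.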

Experiment [7] is described as follows: p53 small molecule agonists, cell-based qHTS assay with human liver microsomes: qHTS cell viability counter screen (AID 1963579). Note: nearly all actives have a fitted effect of over 45% in size. An outline of the steps: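 Cytotoxicity counter screen: p53RE-bla, 4,000 cells/well; 5 h settle, 37 C/5% CO2; cpd + HLM 0.5 mg/mL + NADPH 0.5 mg/mL (final); 16 h, 37 C; CellTiter-Glo, 30 min RT, luminescence.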
The nature of experiment [8]: p53 small molecule agonists, cell-based qHTS assay with rat liver microsomes: qHTS cell viability counter screen (AID 1963580). Note: nearly all actives have a fitted effect of over 45% in size. An outline of the steps: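 HCT-116 p53RE-bla, 4,000 cells/well, 5 h pre-incubation; cpd + rat liver microsomes 0.5 mg/mL + NADPH 0.5 mg/mL (final); 16 h, 37 C; CellTiter-Glo, 30 min RT; luminescence.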
The nature of experiment [9]: p53 small molecule agonists, cell-based qHTS assay: qHTS cell viability counter screen (AID 1963581). Note: nearly all actives have a fitted effect of over 45% in size. The procedure, abridged: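 Cells: HCT-116 with p53 response element-driven beta-lactamase. Treatment: 16 h, 37 C, compounds in DMSO. Read: CellTiter-Glo luminescence after 30 min RT.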
The nature of experiment [10]: p53 small molecule agonists, cell-based qHTS assay (AID 1963582; active = well fitted activation curve with a large enough effect in the signal ratio in the repeat runs, not every such curve was filed as active; the % refers to the signal ratio). The procedure, abridged:
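Quantitative HTS in p53RE-bla cells: after a 5 h settling period, compounds delivered in DMSO were left on cells for 16 h at 37 C, and reporter induction was measured as fluorescence following 2 h substrate loading.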

The target of experiment [11] is 5-hydroxytryptamine receptor 2A (Homo sapiens) (UniProt P28223). In words: 5-hydroxytryptamine receptor 2A (HTR2A) small molecule antagonists, cell-based qHTS assay (AID 1963586). Note: nearly all actives have a fitted effect of over 45% in size. Note: potency is the fitted concentration of half-maximal effect. The procedure, abridged: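 Antagonist-mode intracellular calcium assay: DOI (4 nM) added after 5 min compound pre-incubation at room temperature to dye-loaded HTR2A-CHO cells. Fluorescence followed for 3 min, sampled every second.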

For experiment [12] the target is unchanged. In words: 5-hydroxytryptamine receptor 2A (HTR2A) small molecule agonists, cell-based qHTS assay (AID 1963587). Note: nearly all actives have a fitted effect of over 30% in size. Note: potency is the fitted concentration of half-maximal effect. The procedure, abridged: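 Kinetic calcium-flux fluorescence (2 min, 1 sec intervals) after compound addition in agonist mode. HTR2A-CHO cells were cultured 18 h, then dye-loaded 1 h at 37 C.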
The target of experiment [13] is Muscarinic acetylcholine receptor M1 (Homo sapiens) (UniProt P11229). Nature of the experiment: Cholinergic receptor muscarinic 1 (CHRM1) small molecule antagonists, cell-based qHTS assay (AID 1963588). Note: nearly all actives have a fitted effect of over 40% in size. An outline of the steps: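 CHRM1-CHO calcium-flux assay, antagonist mode. Cells were seeded 18 h, dye-loaded 1 h at 37 C and given compound for 5 min at RT, then acetylcholine was added at 50nM. FDSS fluorescence was read 3 min; 15 concentrations, three runs.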

Experiment [14] shares this target. Nature of the experiment: Cholinergic receptor muscarinic 1 (CHRM1) small molecule agonists, cell-based qHTS assay (AID 1963589). Note: nearly all actives have a fitted effect of over 35% in size. An outline of the steps:
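Agonist-mode qHTS in CHO cells stably carrying human muscarinic M1. Intracellular calcium is tracked by fluorescence every second after compound transfer; each compound runs at 15 concentrations in three independent runs.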

The nature of experiment [15]: cAMP Responsive Elements (CRE) small molecule agonists, cell-based qHTS assay (AID 1963590). An outline of the steps:
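Agonist mode qHTS in CRE-bla HEK 293T cells: compounds dosed from DMSO for 3 h at 37 C/5% CO2, followed by LiveBLAzer B/G FRET substrate for 2 h at room temperature.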

Experiment [16] is described as follows: cAMP Responsive Elements (CRE) small molecule antagonists, cell-based qHTS assay (AID 1963591; active = well fitted inhibition curve with a large enough effect in the signal ratio in the repeat runs, not every such curve was filed as active; the % refers to the signal ratio). The procedure, abridged:
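Antagonist mode: test compounds are co-incubated with the adenylyl cyclase activator NKH477 (0.25 uM final) on CRE-bla HEK293T cells for 3 h at 37 °C, followed by LiveBLAzer substrate loading.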

The target of experiment [17] is Beta-2 adrenergic receptor (Homo sapiens) (UniProt P07550). In words: Adrenergic beta2 receptor (ADRB2) small molecule antagonists, cell-based qHTS assay (AID 1963592). Note: nearly all actives have a fitted effect of over 50% in size. Note: potency is the fitted concentration of half-maximal effect. An outline of the steps:
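Cells (CHO, stable ADRB2 overexpression) incubated 18-20hr at 37C; compounds added from DMSO; agonist mix (1nM isoproterenol, 100uM IBMX, 25uM Ro-20-1724) added; 0.5hr RT; d2-cAMP and anti-cAMP-cryptate added; 1hr RT; 665/615 nm read.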

Experiment [18] has the same target. In words: Adrenergic beta2 receptor (ADRB2) small molecule agonists, cell-based qHTS assay (AID 1963593).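 Note: CHO cells stably overexpressing human ADRB2.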 The procedure, abridged:
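CHO cells stably over-expressing ADRB2 were plated overnight at 37C, then dosed with compounds plus a stimulation mix containing 100uM IBMX and 25uM Ro-20-1724 for 0.5hr at room temperature. cAMP was measured by HTRF competition, 1hr.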

The target of experiment [19] is D(2) dopamine receptor (Homo sapiens) (UniProt P14416). In words: Dopamine D2 receptor (DRD2) small molecule agonists, cell-based qHTS assay (AID 1963594). Note: nearly all actives have a fitted effect of over 35% in size. An outline of the steps: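 cAMP accumulation in DRD2-HEK293 cells measured by HTRF after 1 h detection; compounds added 10 min before NKH477 (200nM […]) forskolin-analogue stimulation, 30 min at room temperature, with Ro20-1724 present at 0.1 mM final.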

Experiment [20] shares this target. Nature of the experiment: Dopamine D2 receptor (DRD2) small molecule antagonists, cell-based qHTS assay (AID 1963595; active = well fitted inhibition curve with a large enough effect in the signal ratio in the repeat runs, with a control signal flat; the % refers to the signal ratio). An outline of the steps:
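Stable D2 receptor HEK293 line, 24 h after seeding. Compound preincubated 10 min, then quinpirole (12 nM) with forskolin analogue NKH477 (200 nM), 30 min, room temperature. Detection by time-resolved FRET of cAMP.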

Muscarinic acetylcholine receptor M1 (Homo sapiens), sequence (P11229 whole entry, looked up): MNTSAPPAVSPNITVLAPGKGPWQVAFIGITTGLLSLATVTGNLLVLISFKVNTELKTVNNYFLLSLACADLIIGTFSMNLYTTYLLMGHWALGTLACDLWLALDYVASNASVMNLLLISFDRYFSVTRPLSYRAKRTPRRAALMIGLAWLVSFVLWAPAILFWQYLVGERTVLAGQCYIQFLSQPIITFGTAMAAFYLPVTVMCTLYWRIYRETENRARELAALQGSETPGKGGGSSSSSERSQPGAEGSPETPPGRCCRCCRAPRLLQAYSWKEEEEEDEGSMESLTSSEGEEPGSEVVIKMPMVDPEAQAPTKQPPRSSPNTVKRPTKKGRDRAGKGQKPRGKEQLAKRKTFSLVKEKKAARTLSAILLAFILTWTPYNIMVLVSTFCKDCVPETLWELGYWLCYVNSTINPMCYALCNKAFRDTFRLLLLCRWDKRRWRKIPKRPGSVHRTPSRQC
5-hydroxytryptamine receptor 2A (Homo sapiens), sequence (P28223 whole entry, looked up): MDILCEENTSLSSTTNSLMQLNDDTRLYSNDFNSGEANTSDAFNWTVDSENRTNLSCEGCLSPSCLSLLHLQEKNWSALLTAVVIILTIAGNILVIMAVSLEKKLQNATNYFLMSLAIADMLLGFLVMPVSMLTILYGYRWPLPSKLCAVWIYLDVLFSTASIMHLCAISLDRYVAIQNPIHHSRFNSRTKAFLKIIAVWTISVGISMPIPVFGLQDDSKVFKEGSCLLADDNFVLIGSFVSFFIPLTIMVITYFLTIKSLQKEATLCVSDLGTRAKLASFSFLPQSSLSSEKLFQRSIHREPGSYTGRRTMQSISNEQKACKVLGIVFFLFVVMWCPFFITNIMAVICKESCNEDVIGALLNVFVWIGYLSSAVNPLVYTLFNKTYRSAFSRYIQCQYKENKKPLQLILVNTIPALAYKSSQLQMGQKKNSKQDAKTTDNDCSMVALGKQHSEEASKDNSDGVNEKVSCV
KiSS-1 receptor (Homo sapiens), sequence (Q969F8 whole entry, looked up): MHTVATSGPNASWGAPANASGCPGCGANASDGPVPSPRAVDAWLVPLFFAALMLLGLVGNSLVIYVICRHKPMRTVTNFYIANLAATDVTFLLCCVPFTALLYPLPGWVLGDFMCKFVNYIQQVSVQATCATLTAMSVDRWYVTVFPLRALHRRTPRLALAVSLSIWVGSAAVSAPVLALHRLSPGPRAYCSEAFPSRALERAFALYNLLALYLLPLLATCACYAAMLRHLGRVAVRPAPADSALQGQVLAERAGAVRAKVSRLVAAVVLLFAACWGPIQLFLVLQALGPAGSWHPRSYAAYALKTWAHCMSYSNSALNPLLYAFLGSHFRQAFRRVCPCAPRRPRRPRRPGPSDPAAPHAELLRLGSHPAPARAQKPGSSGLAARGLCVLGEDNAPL
D(2) dopamine receptor (Homo sapiens), sequence (P14416 whole entry, looked up): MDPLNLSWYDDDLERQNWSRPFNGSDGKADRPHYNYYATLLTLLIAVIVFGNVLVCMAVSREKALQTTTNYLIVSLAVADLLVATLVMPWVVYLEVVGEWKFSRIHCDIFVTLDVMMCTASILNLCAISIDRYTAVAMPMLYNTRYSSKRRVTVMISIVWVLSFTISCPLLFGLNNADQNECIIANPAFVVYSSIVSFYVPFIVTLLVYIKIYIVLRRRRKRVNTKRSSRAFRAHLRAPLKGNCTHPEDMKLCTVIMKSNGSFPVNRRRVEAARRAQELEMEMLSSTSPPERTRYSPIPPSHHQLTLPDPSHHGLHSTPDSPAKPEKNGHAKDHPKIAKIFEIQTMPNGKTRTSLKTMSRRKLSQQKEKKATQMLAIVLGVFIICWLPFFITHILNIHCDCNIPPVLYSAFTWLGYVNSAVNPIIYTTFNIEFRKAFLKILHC
Beta-2 adrenergic receptor (Homo sapiens), sequence (P07550 whole entry, looked up): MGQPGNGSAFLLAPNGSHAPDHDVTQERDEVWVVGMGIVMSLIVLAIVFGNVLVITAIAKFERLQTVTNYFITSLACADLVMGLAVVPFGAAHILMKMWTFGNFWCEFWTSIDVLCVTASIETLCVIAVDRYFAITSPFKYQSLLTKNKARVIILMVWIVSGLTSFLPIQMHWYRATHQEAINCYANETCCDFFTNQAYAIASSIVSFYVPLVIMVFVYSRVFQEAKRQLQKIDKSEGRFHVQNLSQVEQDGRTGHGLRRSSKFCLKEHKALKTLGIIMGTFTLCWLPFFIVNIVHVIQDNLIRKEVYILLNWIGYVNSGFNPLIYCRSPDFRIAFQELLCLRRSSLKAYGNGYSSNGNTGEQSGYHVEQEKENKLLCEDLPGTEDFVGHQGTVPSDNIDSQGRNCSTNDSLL

Regarding `O=c1[nH]c2ccccc2c(=O)o1`, the Potency entry in experiment [1], in experiment [2], in [3], in experiment [4], in experiment [5] and in experiment [6] was “inactive” throughout. Also, the Potency result in [7], in experiment [8], in experiment [9], in experiment [10], in experiment [11] and in experiment [12] was “inactive” each time. In addition, the Potency result in [13], in experiment [14], in experiment [15], in experiment [16], in experiment [17] and in experiment [18] was “inactive” throughout. Also, the Potency entry in [19] and in [20] was “inactive” throughout.
With `CC(C)(C#N)N=NC(C)(C)C#N`, the Potency entry in experiment [1], in [2], in [3], in [4], in [5] and in experiment [6] was “inactive” throughout. In addition, the Potency entry in experiment [7], in experiment [8], in [9], in experiment [10], in experiment [12] and in experiment [13] was “inactive” in each case. Besides, the Potency result in [14], in [15], in [16], in experiment [17], in experiment [18] and in experiment [19] was “inactive” throughout. The Potency entry in experiment [20] is “inactive”.
Consider `CNC(=O)NC(O)C(Cl)(Cl)Cl` (centres undefined), for which the Potency result in experiment [1], in experiment [2], in experiment [3], in [4], in [5] and in experiment [6] was “inactive” throughout. Further, the Potency entry in experiment [7], in [8], in experiment [10], in experiment [11], in experiment [12] and in experiment [13] was “inactive” throughout. Besides, the Potency result in experiment [14], in [15], in experiment [16], in experiment [17], in [18] and in experiment [19] was “inactive” throughout.
Turning to `CN(C)CCc1c[nH]c2cccc(OP(=O)(O)O)c12`, the Potency entry in experiment [1], in experiment [2], in [3], in experiment [4], in experiment [5] and in experiment [6] was “inactive” throughout. The Potency entry in [7], in [9], in experiment [10], in experiment [13], in [14] and in [15] was “inactive” in each case. Also, the Potency result in experiment [16], in experiment [17], in [18] and in [19] was “inactive” each time. In addition, the Potency in experiment [11] is 73.5 nM (active); in experiment [12], 85.5 nM (active).
As for `Nc1cc(Cl)cc(C(=O)O)c1Cl`, the Potency result in experiment [1], in [2], in experiment [3], in [4], in [5] and in experiment [6] was “inactive” throughout. Besides, the Potency result in experiment [7], in experiment [8], in [9], in experiment [10], in experiment [11] and in [12] was “inactive” in each case. The Potency result in [13], in [14], in experiment [15], in [16], in experiment [17] and in experiment [18] was “inactive” in each case. Besides, the Potency result in experiment [19] and in experiment [20] was “inactive” each time.
For `CCN(CC)CCO`, the Potency entry in experiment [1], in experiment [2], in [3], in [4], in [5] and in [6] was “inactive” each time. The Potency entry in experiment [7], in experiment [8], in experiment [9], in experiment [10], in experiment [11] and in experiment [12] was “inactive” each time. Besides, the Potency result in experiment [13], in [14], in [15], in experiment [16], in [17] and in experiment [19] was “inactive” in each case. In [20], the Potency entry is “inactive”.
With `C=CCO`, the Potency entry in experiment [1], in experiment [2], in [3], in experiment [4], in experiment [5] and in [6] was “inactive” each time. The Potency entry in experiment [7], in experiment [8], in [9], in [10], in experiment [15] and in [16] was “inactive” throughout. Besides, the Potency result in [18] and in experiment [20] was “inactive” in each case. Besides, the Potency entry in experiment [17] was “inactive and 61.1 µM (active)”.
